The first test addresses SLC2A8. In words: pooled miR-30 sensor sort-seq; sequence = guide strand. Conditions: shRNA.
Consider TGAACACCATGACCACACCTGA, for which the sensor-assay potency score (higher = more potent) was -0.865.

In turn, TTGGTGAGGACGCAGATGCCTG registered a sensor-assay potency score (higher = more potent) of -1.08.

In turn, TTTGTTCCAGAGTCTTTCCTTT registered a sensor-assay potency score (higher = more potent) of 0.354.

Consider TTTAGTTTCAGGGACACAGAAC, for which the sensor-assay potency score (higher = more potent) is -0.989.

On to ATTTCGGAGATGTAGACCGGGG, for which the sensor-assay potency score (higher = more potent) was -0.598.

Sequence TGAGTCAGCAGGAAGCGCGGGG yielded a sensor-assay potency score (higher = more potent) of -0.717.

With ATTAGCTGCACACAGGAGCCGA, the sensor-assay potency score (higher = more potent) is -0.991.

TCTGCATAGAACATGACGGCGT had a sensor-assay potency score (higher = more potent) of -0.336.

Turning to ATCTCTGACATGAGGAGCCAGG, the sensor-assay potency score (higher = more potent) is -1.73.

Sequence TTAGCTGCACACAGGAGCCGAG yielded a sensor-assay potency score (higher = more potent) of -0.983.

Sequence TAGCTGCACACAGGAGCCGAGC had a sensor-assay potency score (higher = more potent) of -1.45.

Take AAAAGGACACTGAAGATGCAGA: the sensor-assay potency score (higher = more potent) is -0.924.

Another test addresses SLC30A10. The test is described as above. Conditions: shRNA.
Consider TTAGAAACAAGAACTTCTTTGA, for which the sensor-assay potency score (higher = more potent) came to 0.415.

TCTGAGAATATTTTCTACCTTA: the sensor-assay potency score (higher = more potent) was -0.0606.

In the case of TAAGCTATGATCTCACCTGAGC, the sensor-assay potency score (higher = more potent) was -0.73.

For the sequence TCTTTGAACACTGTATCCGCAG, the sensor-assay potency score (higher = more potent) was -0.212.

ATTTGAAACATTCTATAGCTGC yielded a sensor-assay potency score (higher = more potent) of -0.495.

TTAAGCATTTGAAACATTCTAT registered a sensor-assay potency score (higher = more potent) of 0.231.

TTAGCTAGAAGTTCTAATCAGT: the sensor-assay potency score (higher = more potent) was 0.384.

TTAAGCTATGATCTCACCTGAG: the sensor-assay potency score (higher = more potent) is -0.235.

TTTGTTAAGACTTTGTCCGTGG yielded a sensor-assay potency score (higher = more potent) of 0.766.

Take TAACACTGCCAGTTACACGGGT: the sensor-assay potency score (higher = more potent) was -0.383.

In turn, TTTTGTTAAGACTTTGTCCGTG came in with a sensor-assay potency score (higher = more potent) of 0.41.

TTTTGGGACCATCTGTAGCAGA returned a sensor-assay potency score (higher = more potent) of -0.988.

The target of the next test is SLC30A1. The description is as above. Conditions: shRNA.
TTAAGTAATGGATAGGTTGTGT: the sensor-assay potency score (higher = more potent) was -0.332.

The sequence TTTTCAGCTTTAGTCCTCCTGG displayed a sensor-assay potency score (higher = more potent) of -0.574.

In the case of TTTACTACTACAATCACTGAAC, the sensor-assay potency score (higher = more potent) was -0.0512.

The sequence TTGATTTAGAGCCTACACTAGC showed a sensor-assay potency score (higher = more potent) of -0.669.

With TTCACTTGTACTTCCACTGTAT, the sensor-assay potency score (higher = more potent) came out at 0.732.

As to TTTGTTTAGGAACAGTTTGTAG, the sensor-assay potency score (higher = more potent) is -1.09.

TAATCTCTATCACAACAGCAGG showed a sensor-assay potency score (higher = more potent) of -1.43.

In turn, TTCTTCTCTAGATTGTTACTAA registered a sensor-assay potency score (higher = more potent) of -0.537.

As to TACACTAGCAAATTCAGGCTGA, the sensor-assay potency score (higher = more potent) worked out at 0.702.

In the case of TTAATCTCTATCACAACAGCAG, the sensor-assay potency score (higher = more potent) was 0.193.

Take TAGTGTCCCACAACATTGCTTC: the sensor-assay potency score (higher = more potent) amounted to 0.199.

TAGATTGTTACTAAGTTCTAAA showed a sensor-assay potency score (higher = more potent) of -0.976.

The target in another test is SLC34A1. Described as above. The settings on record: shRNA.
TCCGTATTGATGACCTTCTGGA yielded a sensor-assay potency score (higher = more potent) of -0.714.

Sequence TAGAGGACGGCAAACCAGCGGT came in with a sensor-assay potency score (higher = more potent) of -0.623.

Consider TAGTCATGTGTACACGTGCAGA, for which the sensor-assay potency score (higher = more potent) is -1.32.

As for TCTCAATGCTGATCACACCAAG, the sensor-assay potency score (higher = more potent) was -0.785.

The record behind these values is the OligoGym collection.
Note: reference of the scale not given here.
